# Reference: ChEMBL document CHEMBL3988442, “University of Dundee, Small-Polar-MMV Screening Library” (2021)
# Among all 48,000 compounds or so, about 13,000 (27%) showed an effect of 50% or more. The list shows a part of the results.
# Tested on: Wolbachia pipientis
# Experiment: Anti-Wolbachia Cell-Based Screen
# Format: functional
# Design: scale not given: in the data most compounds retested in dose-response had high values
# Details: 5 µM
row,Structure (SMILES),Percent Effect [%]
1,Cc1ccc(OCC(=O)NC2CCN(S(C)(=O)=O)CC2)cc1,137.9
2,CSC(C)C(=O)NCCCc1cc(N)n(-c2ccccc2)n1 (configuration not stated),6.591
3,O=C(O)COc1ccc(Cl)cc1CN1CCC2(CCOCC2)CC1,5.352
4,O=C(O)c1csc(S(=O)(=O)N2CCCc3ccc(F)cc32)c1,-8.72
5,Cn1cc(CN2C[C@@H]3OCCN(CC4CCCC4)[C@@H]3C2)cn1,-2.926
6,CCN(CCOC)C(=O)CCc1scnc1C,1.791
7,Cc1ccc(NC2CCN(C(=O)Cc3ccc(C#N)cc3)CC2)nn1,-2.358
8,CC(C)N(C)CC(=O)N1CCCC(c2ccc(C(=O)O)cc2)C1 (configuration not stated),-10.1
9,O=C([C@H]1C[C@H]2OCC[C@H]2N(C(=O)c2ccncc2)C1)N1CCCCO1,15.67
10,Cc1ccc2nc(C)cc(C(=O)NCc3csc(N(C)C)n3)c2c1,-3.48
11,O=C(CCc1nc2cccnc2[nH]1)Nc1cccnc1,5.191
12,CN(Cc1nnc2n1CCC2)C(=O)NCCc1ccc2c(c1)OCO2,2.683
13,O=C(NCC1CC1)[C@H]1CC[C@@H]2[C@@H](CCN2Cc2ccoc2)O1,3.009
14,Cc1cccc(C(=O)N(C)CC(=O)N2CCCC2)c1C,11.26
15,O=C(O)c1cc(S(=O)(=O)Nc2cc(F)ccc2F)cc2c1OCCO2,0.9161
16,Cc1cc(C(=O)Nc2ccc(OC3CCOCC3)c(C)c2)[nH]n1,-9.28
17,COc1ccccc1NC(=O)c1ccc(C)n1C,99.48
18,N[C@H]1CC[C@@H](NC(=O)c2ccc3nc(-c4ccc(F)cc4)cn3c2)CC1,-22.5
19,CCOC(=O)N1CCc2ccccc2C12CCNCC2.Cl,93.5
20,Cc1ccc(-c2cccc(CC3(C(=O)O)CCOCC3)c2)c(C)c1,93.34
21,c1ccc(C2CCCCN2Cc2nc(-c3cnccn3)no2)nc1 (configuration not stated),12.62
22,CN(C)CC1CN(Cc2nnc(-c3ccccc3Cl)o2)CCO1 (configuration not stated),1.962
23,Cc1noc(C)c1-c1cc(CCC2CN(CCC(N)=O)CCO2)ncn1 (configuration not stated),120.1
24,CN(C)C(=O)CN1CCCC1c1nccnc1Nc1ccccn1 (configuration not stated),99.96
25,CCNC(=O)[C@@H]1C[C@H](N)CN1Cc1ccc(-c2ccccc2C#N)o1,18.83
26,COc1cc(CNC2CCc3nc(C)nn3C2)cc2c1OCCO2 (configuration not stated),2.484

row,Structure (SMILES),Percent Effect [%]
1,CCn1c(C2CCNCC2)nn(CCn2cncn2)c1=O,89.88
2,O=C(Cn1cnc2cc3c(cc21)OCCCO3)NCCc1ccccc1,66.67
3,CCC(=O)N1CCCC1C(=O)N1CCC(Cc2ccc(F)cc2)CC1 (configuration not stated),110.1
4,Cc1nc(CCC(=O)NC2CCC2)cc(C2CCCNC2)n1 (configuration not stated),108.9
5,O=C(NCC1SCCc2ccccc21)c1cscn1 (configuration not stated),1.343
6,CC(=O)N1CCN(Cc2csc(-c3cnn(C)c3)n2)CC1,-2.698
7,Cn1cc(C(=O)OCC(N)=O)c(-c2ccc(F)cc2F)n1,-2.814
8,COc1ccc2c(c1)C(NCCc1ccccn1)CCCO2 (configuration not stated),1.37
9,O=C(CCCc1cn[nH]c1)N1C[C@@H](CN2CCOCC2)[C@@H](CO)C1,24.78
10,CC1(C)[C@H]2CC=C(CN3CCCn4nc(C(=O)NCCO)cc4C3)[C@@H]1C2,10.58
11,COC(=O)c1oc(CNC(C)(C)CO)cc1C,5.82
12,CN(Cc1ccco1)C(=O)CN1CCCC(Cn2cncn2)C1 (configuration not stated),5.962
13,CN(C)Cc1nn(C)c2c1CN(C(=O)Nc1ccc(F)cc1)C2,-7.35
14,CCS(=O)(=O)N1Cc2cncn2CC(C(=O)NCC2CC2)C1 (configuration not stated),119.2
15,Cc1cccc(-c2nc(C)nn2CC(=O)N(C)C2CC2)c1,-1.032
16,N#CCSCCCN1CCCC(C(=O)N2CCCCCC2)C1 (configuration not stated),8.122
17,CN1CCCC1CNC(=O)c1nnn(-c2ccc(F)cc2)c1C1CC1 (configuration not stated),-4.807
18,Cc1cccc(C(=O)N2CCc3c(COCC4CC4)cncc3C2)n1,-8.984
19,CCc1nsc(NC2CCOC3(CCCC3)C2)n1 (configuration not stated),-3.423
20,O=C(c1cccn2ccnc12)N1CCCN(c2cccnn2)CC1,-3.729
21,COc1cc(C)c(CNC(C)c2csc(C3CC3)n2)cc1OC (configuration not stated),30.24
22,O=C(NCc1cccnc1N1CCCCC1)c1ccc2c(c1)OCO2,108.4
23,c1cnc(OCc2nnc3n2CCN(CC2CC2)C3)nc1,-18.49
24,O=C(NCc1cccs1)C1CCCN(c2cc(-n3cncn3)ncn2)C1 (configuration not stated),-5.792
25,CCC(=O)N1CCC(NC2CCSCC2)C1 (configuration not stated),-15.97
26,CCNC(=O)[C@@H]1C[C@@H](N)CN1C(=O)Cc1cc(C)ccc1C,-80.39
